The source made the active and inactive calls. Unless noted, no rule for the calls is given here.
Legend:
[1] = tested on: Wnt5a (protein binding on small-molecule microarray); assay: Wnt5a binders on small-molecule microarray, primary screen, biophysical, 635/667 nm fluorescence (AID 1142); conditions: 635 nm fluorescence, higher = more signal;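 also: fluorescence read at 667 nm with signal to noise per printed feature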
[2] = cell viability in Huh7 cells, primary screen, cytotoxicity control for HCV replication inhibitor project, CellTiter-Glo luminescence, basal, 48 h (AID 1143); conditions: Huh7 HCV replicon, higher = more signal, called active from +8 up or from −8 down;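 also: Huh7 hepatoma cells carrying a hepatitis C replication reporter with no stimulus; test concentration not given here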
[3] = P. aeruginosa biofilm formation inhibitors, primary screen, PAO1 strain, BacTiter-Glo luminescence, LB-PBS (AID 1144); conditions: 12 h, higher = more signal
[4] = CREB reporter modulators without forskolin, primary screen, cell-based, PC12, CRE-LacZ reporter, unstimulated (AID 1145); conditions: no forskolin, luminescence, 4.5 h, higher = more signal, called active from +8 up or from −8 down
[5] = CREB reporter modulators under forskolin, primary screen, cell-based, PC12, CRE-LacZ reporter, forskolin-stimulated (AID 1146); conditions: luminescence, 4.5 h, higher = more signal, called active from +8 up or from −8 down;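 also: PC12 cells with 6xCRE LacZ reporter stimulated by forskolin 10 µM; beta-galactosidase reporter signal reflecting CREB driven transcription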
[6] = molecular target: Streptavidin (Streptomyces avidinii) (UniProt P22629); assay: streptavidin binders on small-molecule microarray, primary screen, artefact control for SMM compound annotation, biophysical, 635/667 nm fluorescence (AID 1147); conditions: streptavidin binding, higher = more signal;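 also: signal reflects streptavidin binding to arrayed compounds as a control protein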
Sequence of Streptavidin (Streptomyces avidinii) (P22629 whole entry, looked up): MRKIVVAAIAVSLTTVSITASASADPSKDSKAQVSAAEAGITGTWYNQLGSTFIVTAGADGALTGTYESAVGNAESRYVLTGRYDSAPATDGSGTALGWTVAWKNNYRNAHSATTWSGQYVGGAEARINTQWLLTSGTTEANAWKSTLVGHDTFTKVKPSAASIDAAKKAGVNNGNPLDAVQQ

[7] = small-molecule binders of probe aInhba, primary screen, biochemical, small-molecule microarray, 635/667 nm fluorescence (AID 1148); conditions: higher = more signal;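 also: score merges 667nm spot fluorescence with signal-to-noise for antibody binding to printed compounds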
Torsin-1A (Homo sapiens) [8] = molecular target: Torsin-1A (Homo sapiens) (UniProt O14656); assay: torsin A binders from cell lysate, primary screen, small-molecule microarray, wild-type, 635/667 nm (AID 1149); conditions: COS7 hTOR1A-WT lysate, 635 nm fluorescence, higher = more signal
Sequence of Torsin-1A (Homo sapiens) (O14656 whole entry, looked up): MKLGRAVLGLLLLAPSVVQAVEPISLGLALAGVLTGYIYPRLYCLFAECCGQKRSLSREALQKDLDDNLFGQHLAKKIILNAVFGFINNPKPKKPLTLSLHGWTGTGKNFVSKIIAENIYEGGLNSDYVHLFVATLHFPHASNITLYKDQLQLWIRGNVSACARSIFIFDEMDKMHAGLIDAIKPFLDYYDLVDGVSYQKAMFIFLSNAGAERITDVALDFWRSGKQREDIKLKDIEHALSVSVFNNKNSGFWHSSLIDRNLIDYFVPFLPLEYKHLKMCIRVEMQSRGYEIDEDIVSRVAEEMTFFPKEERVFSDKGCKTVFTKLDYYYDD

Torsin-1A (Homo sapiens) [9] = molecular target: Torsin-1A (Homo sapiens) (UniProt O14656); assay: small-molecule binders of mutant TOR1A in lysate, primary screen, cell lysate, small-molecule microarray, COS7 lysate, 635/667 nm fluorescence (AID 1150); conditions: COS7 hTOR1A mutant lysate, 635 nm fluorescence, higher = more signal;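 also: score pools 667 nm emission and signal to noise measuring lysate protein binding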
[10] = tested on: Sonic hedgehog protein (Shh); assay: small-molecule binders of Shh protein, primary screen, biochemical, small-molecule microarray, 635/667 nm fluorescence (AID 1151); conditions: small-molecule microarray binding, 635 nm fluorescence; higher = more signal;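 also: Shh protein binding to compounds spotted on small-molecule microarray slides; score combines spot fluorescence intensity with signal-to-noise across triplicate slides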

Structure (SMILES)	composite z-score [1]	z-score [2]	z-score [3]	z-score [4]	z-score [5]	composite z-score [6]	composite z-score [7]	composite z-score (Torsin-1A (Homo sapiens) [8])	composite z-score (Torsin-1A (Homo sapiens) [9])	composite z-score [10]
O=c1cccc(-c2cccc(Cl)c2)o1	0.0303	-1.07 (inactive)	0.96 (inactive)	0.631 (inactive)	-1.05 (inactive)	0.244	0.0047	0.34	0.617	-0.215
C#CCNC(=O)[C@H](Cc1ccccc1)NC(=O)[C@@H](N=[N+]=[N-])C(C)C	0.0696	-0.0943 (inactive)	0.0632 (inactive)	0.0918 (inactive)	-0.462 (inactive)	-0.0247	-0.025	0.0696	0.892	0.539
C=C[C@H](COC(C)=O)NS(=O)(=O)c1ccc(Br)cc1	-0.0966	0.0651 (inactive)	-0.0168 (inactive)	0.26 (inactive)	0.678 (inactive)	1.16	-0.0762	0.119	-0.214	0.382
COC(=O)[C@@]1(Cc2ccccc2)[C@H]2c3cc(C(=O)N4CCCC4)n(C[C@H](O)CO)c3C[C@H]2CN1C(=O)c1ccccc1	-0.303	0.0728 (inactive)	-0.367 (inactive)	0.39 (inactive)	0.881 (inactive)	1.29	0.163	0.677	1.4	0.139
NC(=O)N1C(=O)C2C(C1=O)C1C=C(CCCO)C2C(c2cccs2)N1Cc1cc2c(cc1Br)OCO2 (stereo not given)	-0.25	-0.477 (inactive)	-0.584 (inactive)	0.424 (inactive)	-0.298 (inactive)	1.13	-0.0983	-0.164	0.279	0.0313
[N-]=[N+]=NCc1ccccc1C[C@]1(C(=O)NCC(O)CO)N=C(c2ccc(OCCCO)cc2)O[C@H]1c1ccccc1CN=[N+]=[N-] (stereo not given in full)	0.493	-4.68 (inactive)	-0.998 (inactive)	0.447 (inactive)	-1.32 (inactive)	0.661	0.404	0.408	1.09	-0.881
COc1cc2c(cc1O)C(C)N(Cc1cc3c(cc1Br)OCO3)CC2 (stereo not given)	-0.131	-3.33 (inactive)	0.3 (inactive)	1.27 (inactive)	0.861 (inactive)	-0.679	-0.157	-1.12	-0.829	-0.836
CC1CC/C=C\[C@H]2OC34C=CCN(c5ccc6ccccc6c5)C(=O)[C@H]3N(C(CO)C(C)C)C(=O)[C@@H]4C2C(=O)O1 (stereo not given in full)	-0.257	-0.0047 (inactive)	1.27 (inactive)	-0.0939 (inactive)	-0.714 (inactive)	-0.217	0.0028	-1.06	-0.477	0.485
C=C(CCCC)/C(=C/C[C@@H](OC(C)=O)c1ccc(CO)o1)c1cc(C(=O)OC)ccc1OC	0.259	0.0294 (inactive)	-0.504 (inactive)	3.68 (inactive)	2.34 (inactive)	0.498	-0.0405	0.436	0.371	2.15
COc1cc2c(cc1OC)CN(C(=O)[C@H]1[C@@H]3C(=O)O[C@@H](c4ccccc4)[C@@H](c4ccccc4)N3[C@@H](c3ccc(OCCO)cc3)[C@]13C(=O)Nc1ccc(C#CC4(O)CCCCCC4)cc13)CC2	0.928	-0.425 (inactive)	-1.33 (inactive)	-0.438 (inactive)	0.195 (inactive)	1.54	1.23	0.765	1.85	1.96
C=C(/C(=C/C[C@@H](OC(=O)c1ccncc1)c1ccccc1OCCO)c1cc(C(=O)OC)ccc1OC)C(C)C	0.449	-2.43 (inactive)	0.128 (inactive)	22.5 (active)	-0.267 (inactive)	0.187	0.0498	0.438	1.29	0.698
CC(C)(C)OC(=O)CC[C@]1(C(=O)O)N=C(c2ccc(OCCCO)cc2)O[C@H]1c1ccccc1CN=[N+]=[N-]	0.108	0.109 (inactive)	0.618 (inactive)	-1.09 (inactive)	-1.7 (inactive)	-0.247	0.0074	-0.61	-0.13	-0.533
COCCCNC(=O)[C@@]1(Sc2ccc(C)cc2)CC(=O)N(Cc2cc(C(F)(F)F)cc(C(F)(F)F)c2)[C@@H]1c1ccc(CO)cc1	0.0054	-0.418 (inactive)	0.126 (inactive)	0.506 (inactive)	-1.15 (inactive)	0.072	0.0111	1.27	0.389	1.68
COc1ccc([Si](C)(C)[C@H]2[C@H](CCn3cc([C@H](O)c4ccccc4)nn3)O[C@@]3(C(=O)N(Cc4ccc(N5CCOC5=O)cc4)c4ccccc43)[C@@H]2C)cc1	-0.271	-1.3 (inactive)	-0.434 (inactive)	0.804 (inactive)	-0.889 (inactive)	-0.303	-0.208	-0.995	-1.35	-0.25
COC(=O)[C@@]1(Cc2ccccc2)[C@H]2c3cc(C(=O)N4CCCC4)[nH]c3C[C@H]2CN1C(=O)c1ccccc1	-0.0884	-0.117 (inactive)	-0.39 (inactive)	0.779 (inactive)	0.283 (inactive)	0.255	0.192	0.223	0.246	-0.786
CC(C)C(=C=CC[C@H](O)c1ccc(OCCO)cc1)C[C@H](O)c1cc(Cl)cc(Cl)c1O	0.0991	-3.24 (inactive)	0.0919 (inactive)	7.76 (inactive)	-0.457 (inactive)	0.122	0.153	0.895	0.656	1.71
CCCCC(CC)C(O)C1C=CC2C(=O)N(c3ccccc3)C(=O)C2N1Nc1ccc([N+](=O)[O-])cc1 (stereo not given)	0.382	-0.728 (inactive)	0.00163 (inactive)	0.285 (inactive)	-0.0973 (inactive)	1.41	0.32	0.202	0.923	-0.277
Cc1ccc(F)cc1S(=O)(=O)N[C@@H]1CCN(Cc2ccc(OC(C)C)cc2)C1	-0.0943	-3.86 (inactive)	0.816 (inactive)	1.76 (inactive)	0.524 (inactive)	-0.293	-0.341	0.277	0.719	-0.0003
COCCOC(=O)N1C(=O)[C@@]2(c3cc(C#CC4=CCCCC4)ccc31)[C@H](c1ccc(O)cc1)N1[C@H](c3ccccc3)[C@H](c3ccccc3)OC(=O)[C@H]1[C@@H]2C(=O)Nc1nc2ccccc2s1	0.365	-0.799 (inactive)	-0.424 (inactive)	0.476 (inactive)	2.17 (inactive)	1.18	0.52	0.776	0.89	1.73
COc1cc(OC)c(C(O)C2C=CC3C(=O)N(c4ccccc4)C(=O)C3N2Nc2ccc(C#N)cc2)cc1Br (stereo not given)	0.507	0.411 (inactive)	-0.245 (inactive)	2.17 (inactive)	-0.475 (inactive)	1.9	0.451	0.367	0.99	-0.186
CN1C(=O)C2C=CC(C(O)C3CCCCC3)N(N3CCCCC3)C2C1=O (stereo not given)	0.341	0.505 (inactive)	-0.416 (inactive)	-0.326 (inactive)	0.158 (inactive)	0.842	0.268	0.221	0.579	0.875
CCOc1cc(C(O)C2C=CC3C(=O)N(C4CCCCC4)C(=O)C3N2Nc2ccc(OC)cc2)ccc1O (stereo not given)	0.0751	-1.26 (inactive)	-0.855 (inactive)	0.276 (inactive)	-1.51 (inactive)	1.43	0.0808	0.705	1.17	-0.207
C=C(C(=O)CC[C@H](OC(=O)c1cccnc1)c1ccc(CO)o1)C(C)C	0.159	0.3 (inactive)	0.232 (inactive)	0.48 (inactive)	1.17 (inactive)	0.441	0.228	0.684	0.449	1.79
C=C(COC)/C(=C/C[C@@H](OC(=O)c1ccncc1)c1ccc(CO)o1)c1cnc2ccccc2c1	0.911	0.173 (inactive)	-0.854 (inactive)	-0.611 (inactive)	-0.0377 (inactive)	1.07	-0.0136	1.86	0.962	2.46
CC(C)CN1C(=O)[C@@]2(c3ccc([N+](=O)[O-])cc3)CC(=O)N(CC34CC5CC(CC(C5)C3)C4)[C@@H]2c2ccc(CO)cc21	-0.765	-4.16 (inactive)	-1.58 (inactive)	-0.348 (inactive)	0.134 (inactive)	-0.877	-0.128	-1.22	-1.08	-1.51
COc1ccc([Si](C)(C)[C@H]2[C@H](CCn3cc([C@H](O)c4ccccc4)nn3)O[C@@]3(C(=O)N(Cc4ccc(N5CCC5=O)cc4)c4ccccc43)[C@@H]2C)cc1	0.826	-3.89 (inactive)	0.572 (inactive)	0.31 (inactive)	-1.05 (inactive)	-0.503	-0.128	0.441	0.489	1.83
O=C1OCCC=C[C@H]2OC34C=CCN(c5ccc(Cl)cc5)C(=O)[C@H]3N(CCCCCO)C(=O)[C@@H]4C12 (stereo not given in full)	-0.244	-0.091 (inactive)	-0.622 (inactive)	0.187 (inactive)	-0.382 (inactive)	-0.654	-0.0986	0.0095	1.05	0.58
C[C@H]1ON(c2ccc(C(=O)OC(C)(C)C)cc2)[C@@H](c2ccc(O)cc2)[C@@H]1C(=O)N1C(=O)OC[C@@H]1c1ccccc1	0.382	-2.3 (inactive)	-0.0446 (inactive)	0.846 (inactive)	0.0621 (inactive)	0.179	-0.114	-0.0484	0.39	1.97
COc1ccc(C(O)C2C=CC3C(=O)N(c4ccccc4)C(=O)C3N2Nc2ccc(C#N)cc2)c2ccccc12 (stereo not given)	0.0756	-0.127 (inactive)	-0.856 (inactive)	-0.143 (inactive)	0.976 (inactive)	2.49	0.442	0.109	0.917	-0.149

— PubChem BioAssay
